Screening data as filed in PubChem.
TLR4 MyD88 comp: inhibitors of human TLR4-MyD88 binding | O00206+Q99836 | HeLa CL3-4 TLR4/MyD88 BLA complementation, FRET ratio | inhibition, % at 8.4 µM | 200,000 tested, 0.18% active | AID 861; in the data active = inhibition above about 25%;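 also: 0% = vehicle and 100% = reference inhibitor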
NOD2 RIPK2 PPI: NOD2-RIPK2 protein interaction inhibition. inhibition, % at 4.98 µM. AID 624267. CHO BLA complementation NOD2-RIPK2, CCF4 ratio. 360,000 tested, 0.38% active; in the data active = inhibition above about 21%;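 also: 0% = vehicle only and 100% = reference blocker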
Mcl-1 Bim block: human Bim-Mcl-1 interaction inhibition. inhibition, % at 10 µM. Bead-based flow cytometry, Bim peptide-Mcl-1 binding. 190,000 tested, 0.1% active. Q07820. AID 1009; in the data active = inhibition above about 40%;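 also: 0% = no compound tracer wells and 100% = peptide blocker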
Mcl1-Bid inh: Mcl-1/Bid interaction inhibition; 220,000 tested, 0.97% active; TR-FRET Mcl-1/Bid-Dy647 peptide binding, 1536-well; Q07820; AID 1021; inhibition, % at 21.7 µM;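 active = compounds that cut the binding signal by more than half at the single screening dose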;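 also: His-tagged Mcl-1 with europium anti-His antibody binding Bid BH3 peptide; 0% = Mcl-1 plus peptide wells and 100% = peptide-only wells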
Mcl1-Noxa inh: Mcl-1/Noxa interaction inhibition. Q07820. AID 1022. inhibition, % at 21.7 µM. TR-FRET Mcl-1/Noxa peptide binding, 2 h. 220,000 tested, 1.5% active;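 active = compounds that cut the protein-peptide binding signal by more than 50% relative to plate controls in a single-dose test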;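 also: His-tagged Mcl-1 with rhodamine Noxa BH3 peptide and terbium anti-His antibody; 0% = Mcl-1 plus Noxa peptide wells and 100% = peptide-only wells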
TLR9-MyD88 block: blocks human TLR9 binding to MyD88; Q9NR96+Q99836; CHO BLA complementation TLR9-MyD88, CCF4 FRET ratio; inhibition, % at 4.98 µM; 340,000 tested, 0.21% active; AID 504734;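 active = inhibition above the mean over all tested compounds plus 3 SD, cut at about 21% in these data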;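 also: 0% = DMSO only wells and 100% = clavulanate BLA inhibitor control wells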
NOD2 RIPK2 conf: NOD2-RIPK2 interaction inhibition confirmed | AID 624370 | CHO cells, NOD2-RIPK2 BLA complementation, CCF4 FRET | shares compounds with NOD2 RIPK2 PPI | 1,200 tested, 70% active | inhibition, % at 4.98 µM;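 active = mean inhibition across replicates above a set limit taken from the earlier primary screen, cut at about 21% in these data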;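 also: 0% = DMSO-only wells and the high end = clavulanate BLA-blocked wells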
BLA counter: NOD2-RIPK2 counterscreen BLA reporter activity | 1,200 tested, 57% active | inhibition, % at 4.98 µM | shares compounds with NOD2 RIPK2 PPI | CHO BLA reporter, CCF4 FRET ratio;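 active = mean inhibition above the low-control mean inhibition plus three low-control SD, cut at about 11% in these data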;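 also: 0% = DMSO only wells and 100% = clavulanate high control wells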
The depositor's hits bear a star; ! = a repeat was not active. This is a sample that favours compounds with a hit; in the whole collection about 1.8% have one here.

`CCCCNc1c(-c2ccc(OC)c(SC3CCCCC3)c2)nc2ccc(C)cn12` gave NOD2 RIPK2 PPI 53*!, TLR9-MyD88 block -7, NOD2 RIPK2 conf 20 and BLA counter 10.
Screening CCCCN(C)CC(O)Cn1cc(/C=C/C(=O)c2ccc(C)cc2)c2ccccc21 (stereo not drawn) returned NOD2 RIPK2 PPI 32*, TLR9-MyD88 block 14, NOD2 RIPK2 conf 44* and BLA counter 41*.
Cc1cc(SC#N)cc(C)c1NC(=O)CCl was read as TLR4 MyD88 comp 13, NOD2 RIPK2 PPI 31*, Mcl-1 Bim block -4, Mcl1-Bid inh -15, Mcl1-Noxa inh 17, TLR9-MyD88 block 10, NOD2 RIPK2 conf 28* and BLA counter -1.
`Cc1ccc(NS(=O)(=O)c2ccc(-c3cnc(C4CC4)o3)cc2)cc1` gave NOD2 RIPK2 PPI 2 and TLR9-MyD88 block -9.
Screening COC(=O)CCNC(=O)c1ccc2nc(Cc3ccc(OC)c(OC)c3)oc2c1 returned NOD2 RIPK2 PPI 22*, TLR9-MyD88 block 9, NOD2 RIPK2 conf -3 and BLA counter 0.
`O=C(Nc1cccc(O)c1)c1cc2nc(-c3ccccc3)cc(-c3ccccc3)n2n1` gave TLR4 MyD88 comp -9, NOD2 RIPK2 PPI 22*, Mcl-1 Bim block 0, Mcl1-Bid inh -29, Mcl1-Noxa inh 5, TLR9-MyD88 block 7, NOD2 RIPK2 conf 8 and BLA counter 11*.
Screening CC(C)(C)NC(=O)C(CCc1ccccc1)n1c(=O)c(-c2cc3ccccc3[nH]2)nc2ccccc21 (stereo not drawn) returned NOD2 RIPK2 PPI 44*, NOD2 RIPK2 conf 40* and BLA counter 66*.
For Cc1ccc(O)c(C2=Nc3ccccc3N=C(c3ccco3)C2)c1 the results were TLR4 MyD88 comp -4, NOD2 RIPK2 PPI 23*, Mcl-1 Bim block -4, Mcl1-Bid inh 7, Mcl1-Noxa inh -11, TLR9-MyD88 block 12, NOD2 RIPK2 conf 8 and BLA counter 46*.
O=C(Nc1ccc2nc3n(c(=O)c2c1)CCCCC3)c1c(F)ccc([N+](=O)[O-])c1F was read as NOD2 RIPK2 PPI 23*, TLR9-MyD88 block 11, NOD2 RIPK2 conf 23* and BLA counter -2.
For CCOC(=O)[C@]12CCC=C1N(Cc1ccccc1)C(=O)[C@H](CC(=O)NCCC(C)C)C2 the results were NOD2 RIPK2 PPI 1.
Cc1cccc(C)c1NS(=O)(=O)c1ccc(-c2cnc(C3CC3)o2)cc1 was read as NOD2 RIPK2 PPI 23*, TLR9-MyD88 block -2, NOD2 RIPK2 conf 10 and BLA counter -4.
COCC(=O)O[C@]1(CCN(C)CCCc2nc3ccccc3[nH]2)CCc2cc(F)ccc2[C@@H]1C(C)C was read as NOD2 RIPK2 PPI 25*, Mcl1-Bid inh -16, Mcl1-Noxa inh 0, TLR9-MyD88 block -10, NOD2 RIPK2 conf 20 and BLA counter -3.
Cc1c2cnn(CC(=O)N3CCOCC3)c(=O)c2c(C)n1Cc1ccccc1F was read as NOD2 RIPK2 PPI 8 and TLR9-MyD88 block 1.
Cc1ccc(N/C=C/c2onc(C)c2[N+](=O)[O-])cc1 was read as NOD2 RIPK2 PPI -3, Mcl1-Bid inh -56, Mcl1-Noxa inh -4 and TLR9-MyD88 block 7.
`CC(=O)c1coc2c1cc(O)c1ccccc12` gave TLR4 MyD88 comp 10, NOD2 RIPK2 PPI -8, Mcl-1 Bim block 1, Mcl1-Bid inh -32, Mcl1-Noxa inh 2 and TLR9-MyD88 block 5.
`CC(=O)N1CCN(S(=O)(=O)c2cccc(C(=O)NNC(=O)c3ccc(Br)cc3)c2)CC1` gave NOD2 RIPK2 PPI 2 and TLR9-MyD88 block 7.
